# Assay results from PubChem BioAssay AID1159580 (chemical genetic matrix, 2015).
# The campaign covered roughly 5,500 compounds. About 2,000 (36%) were called active. Inconclusive results (about 18%) are left out. The list shows a part of the results. Values without a mark were called inactive. Rule as the data show it: active = normalized growth mostly below about 0.91 (no sharp cut-off); inconclusive = no clear call, values can overlap the other calls; inactive = mostly above about 0.92.
# Experiment: chemical genetic growth profiling, strain panel (AID 1159580);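 also: tested at 20 µM; growth read once vehicle control cultures reached saturation at 30 °C; 1 = growth at the plate median or of vehicle wells; lower values mean less growth of the strain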
# Conditions: S. cerevisiae deletion strains, growth OD
compound,measurement,setting,value
Oc1cc(O)c2c(c1)OC(c1cc(O)c(O)c(O)c1)C(O)C2c1c(O)cc(O)c2c1OC(c1cc(O)c(O)c(O)c1)C(O)C2c1c(O)cc(O)c2c1OC(c1cc(O)c(O)c(O)c1)C(O)C2 (stereo not given),normalized growth,"locus YAL013W, strain DEP1, hits give low values",0.977
same,normalized growth,"locus YBR021W, strain FUR4, hits give low values",1.02
same,normalized growth,"locus YBR229C, strain ROT2, hits give low values",0.992
same,normalized growth,"locus YCL029C, strain bik1, hits give low values",0.999
same,normalized growth,"locus YDL035C, strain GPR1, hits give low values",0.889
same,normalized growth,"locus YDL074C, strain BRE1, hits give low values",0.846
same,normalized growth,"locus YDL101C, strain DUN1, hits give low values",0.913
same,normalized growth,"locus YDL134C, strain PPH21, hits give low values",0.937
same,normalized growth,"locus YDL185W, strain tfp1, hits give low values",0.973
same,normalized growth,"locus YDL192W, strain arf1, hits give low values",0.948
same,normalized growth,"locus YDR101C, strain arx1, hits give low values",1.03
same,normalized growth,"locus YDR150W, strain NUM1, hits give low values",0.964
same,normalized growth,"locus YDR162C, strain NBP2, hits give low values",0.84
same,normalized growth,"locus YDR318W, strain mcm21, hits give low values",0.973
same,normalized growth,"locus YDR388W, hits give low values",1
same,normalized growth,"locus YDR502C, strain sam2, hits give low values",0.979
same,normalized growth,"locus YEL061C, strain CIN8, hits give low values",0.933
same,normalized growth,"locus YER110C, hits give low values",1.02
same,normalized growth,"locus YER155C, strain BEM2, hits give low values",1.02
same,normalized growth,"locus YER167W, strain BCK2, hits give low values",1.02
same,normalized growth,"locus YGL078C, strain dbp3, hits give low values",1.02
same,normalized growth,"locus YGL086W, strain mad1, hits give low values",0.964
same,normalized growth,"locus YGL248W, strain PDE1, hits give low values",0.911
same,normalized growth,"locus YGR078C, strain PAC10, hits give low values",0.918
same,normalized growth,"locus YGR135W, strain pre9, hits give low values",0.912
same,normalized growth,"locus YGR229C, strain SMI1, hits give low values",0.747 (active)
same,normalized growth,"locus YGR252W, strain gcn5, hits give low values",0.963
same,normalized growth,"locus YHR030C, strain SLT2, hits give low values",0.972
same,normalized growth,"locus YHR079C, strain IRE1 (second series), hits give low values",1.04
same,normalized growth,"locus YHR094C, strain hxt1, hits give low values",1.02
same,normalized growth,"locus YHR129C, strain ARP1, hits give low values",0.915 (active)
same,normalized growth,"locus YHR200W, strain rpn10, hits give low values",0.98
same,normalized growth,"locus YIL066C, strain RNR3, hits give low values",0.919
same,normalized growth,"locus YIL073C, strain SPO22, hits give low values",0.9
same,normalized growth,"locus YIL125W, strain kgd1, hits give low values",1.02
same,normalized growth,"locus YIR030C, strain dcg1, hits give low values",1
same,normalized growth,"locus YJL095W, strain BCK1, hits give low values",0.845
same,normalized growth,"locus YJL134W, strain LCB3, hits give low values",0.99
same,normalized growth,"locus YJL168C, strain set2, hits give low values",1
same,normalized growth,"locus YJL187C, strain SWE1 (second series), hits give low values",0.775 (active)
same,normalized growth,"locus YJR043C, strain POL32, hits give low values",0.857
same,normalized growth,"locus YKL009W, strain mrt4, hits give low values",1.15 [resistant] (active)
same,normalized growth,"locus YKL068W, hits give low values",1.02
same,normalized growth,"locus YKL085W, strain MDH1 (second series), hits give low values",1.01
same,normalized growth,"locus YKL085W, strain MDH1, hits give low values",1.01
same,normalized growth,"locus YKL190W, strain CNB1, hits give low values",0.961
same,normalized growth,"locus YKR001C, strain vps1, hits give low values",0.982
same,normalized growth,"locus YLR039C, strain RIC1, hits give low values",0.836
same,normalized growth,"locus YLR058C, strain SHM2, hits give low values",0.835 (active)
same,normalized growth,"locus YLR102C, strain apc9, hits give low values",1.02
same,normalized growth,"locus YLR262C, strain YPT6, hits give low values",0.935
same,normalized growth,"locus YLR268W, strain sec22, hits give low values",0.96
same,normalized growth,"locus YLR330W, strain CHS5, hits give low values",1
same,normalized growth,"locus YLR342W, strain FKS1 (second series), hits give low values",0.919
same,normalized growth,"locus YLR371W, strain rom2, hits give low values",0.91
same,normalized growth,"locus YLR418C, strain cdc73, hits give low values",0.92
same,normalized growth,"locus YML016C, strain PPZ1, hits give low values",0.94
same,normalized growth,"locus YML032C, strain rad52, hits give low values",1
same,normalized growth,"locus YML124C, strain tub3, hits give low values",1.01
same,normalized growth,"locus YMR078C, strain ctf18, hits give low values",1.01
same,normalized growth,"locus YMR223W, strain ubp8, hits give low values",0.947
same,normalized growth,"locus YMR307W, strain GAS1, hits give low values",0.928
same,normalized growth,"locus YNL067W, strain RPL9B, hits give low values",0.917
same,normalized growth,"locus YNL233W, strain BNI4, hits give low values",0.945
same,normalized growth,"locus YNL250W, strain rad50, hits give low values",1
same,normalized growth,"locus YNL271C, strain bni1, hits give low values",0.989
same,normalized growth,"locus YNL298W, strain CLA4, hits give low values",1.01
same,normalized growth,"locus YNL307C, strain MCK1, hits give low values",1.02
same,normalized growth,"locus YNL322C, strain KRE1, hits give low values",0.916 (active)
same,normalized growth,"locus YNR052C, strain pop2, hits give low values",0.952
same,normalized growth,"locus YOL012C, strain htz1",0.566
same,normalized growth,"locus YOL147C, strain pex11, hits give low values",1.01
same,normalized growth,"locus YOR061W, strain CKA2, hits give low values",0.931
same,normalized growth,"locus YOR069W, strain VPS5, hits give low values",0.976
same,normalized growth,"locus YOR136W, strain idh2, hits give low values",1.02
same,normalized growth,"locus YOR144C, strain elg1, hits give low values",1
same,normalized growth,"locus YOR184W, strain ser1, hits give low values",0.968
same,normalized growth,"locus YOR316C, strain cot1, hits give low values",1.01
same,normalized growth,"locus YPL055C, strain LGE1, hits give low values",0.886
same,normalized growth,"locus YPL241C, strain CIN2, hits give low values",0.974
same,normalized growth,"locus YPR119W, strain clb2, hits give low values",1.02
same,normalized growth,"locus YPR141C, strain kar3, hits give low values",1
same,normalized growth,"locus YPR163C, strain tif3, hits give low values",1.01
same,normalized growth,"locus YPR167C, strain met16, hits give low values",0.982
same,normalized growth,"strain wtn01, hits give low values",1.01
